Assays:
Assay in all cases: PBM binding z-score (relative to random genomic background probes); higher = stronger binding; sequences stand for … in GC…GCGATTGACAGCGTAGAATGAAGG
[1] = tested on: FXR:RXRa (NR concentration 270 nM, RXRa partner concentration 90 nM)
Method in brief: (§1)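 Scanned fluorescence from custom Agilent 4×180K protein-binding microarrays was regression-normalized. Binding z-scores use random background probes as reference. Ligand-free nuclear receptor dimers were incubated on the arrays for 1 h and detected with antibodies against each partner (one per run).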

[2] = tested on: LXRa:RXRa (NR concentration 270 nM, RXRa partner concentration 90 nM)
Method in brief: as §1

[3] = tested on: LXRa homodimer (NR concentration 270 nM)
Method in brief: as §1

[4] = tested on: LXRb:RXRa (NR concentration 270 nM, RXRa partner concentration 90 nM)
Method in brief: as §1

[5] = tested on: LXRb homodimer (NR concentration 270 nM)
Method in brief: as §1

[6] = tested on: PPARa:RXRa (NR concentration 270 nM, RXRa partner concentration 90 nM)
Method in brief: as §1

[7] = tested on: PPARg:RXRa (NR concentration 180 nM, RXRa partner concentration 90 nM)
Method in brief: as §1

[8] = tested on: PPARg:RXRa 270nM:90nM, anti-RXR (NR concentration 270 nM, RXRa partner concentration 90 nM)
Method in brief: as §1

[9] = tested on: PPARg:RXRa 30nM:10nM, anti-RXR (NR concentration 30 nM, RXRa partner concentration 10 nM)
Method in brief: as §1

[10] = tested on: PPARg:RXRa 90nM:30nM, anti-RXR (NR concentration 90 nM, RXRa partner concentration 30 nM)
Method in brief: as §1

| Sequence | PBM binding z-score [1] | PBM binding z-score [2] | PBM binding z-score [3] | PBM binding z-score [4] | PBM binding z-score [5] | PBM binding z-score [6] | PBM binding z-score [7] | PBM binding z-score [8] | PBM binding z-score [9] | PBM binding z-score [10] |
| --- | --- | --- | --- | --- | --- | --- | --- | --- | --- | --- |
| ATATCTAGGTAACCAAGTTCAGTGAATGCCGAAC | 0.636 | 0.866 | 0.932 | 0.565 | 0.434 | 2.98 | 4.48 | 3.23 | 1.23 | 2.32 |
| ATATGTAGGTTATCGGGTCGTTCAGTTTGCGCAT | 1.16 | 1.68 | 0.76 | 1.73 | 0.781 | 3.79 | 5 | 4.95 | 2.24 | 4.25 |
| AGTAGCAGGCCAAGTTTGGGTCACTCAAACAAAG | 0.202 | -0.31 | -0.37 | 0.549 | -0.802 | 1.47 | -0.0669 | 0.42 | -0.474 | -0.201 |
| GGAACGAGGGCAAGTTGATACCAGAGTTTGATGG | 1.04 | 0.448 | -0.0805 | 0.373 | 0.0862 | 1.58 | 1.31 | 1.19 | 0.0746 | 0.594 |
| TCGAGTAGGTTACCAATGGGTCATTCAGCTTTCT | 1.16 | 3.38 | 0.134 | 2.15 | -0.601 | 2.66 | 0.754 | 1.91 | 1.5 | 1.72 |
| TAGCCTAGGACATTCAGGGGCCAGTATAGAAAGC | -0.499 | -0.54 | -0.456 | -0.243 | -0.646 | -0.572 | 0.256 | -0.544 | -0.505 | -0.409 |
| CCTTACGGGTCACTGACATGTTATAGCATTTGGA | 5.55 | 3.84 | 0.306 | 3.54 | 0.233 | 5.2 | 4.42 | 4.66 | 2.21 | 3.45 |
| AGTCAAAGTTCAGGACGAGGTAAGGTAAAGCACG | 4.31 | 3.87 | 1.46 | 1.95 | 0.293 | 3.46 | 4.39 | 5.12 | 2.13 | 4.27 |
| ATCTCTTGGTAAAGATAGTTCAGTGAATGCAAAT | 0.445 | 0.78 | 0.577 | 0.693 | 0.423 | 0.553 | 0.212 | 0.257 | 0.185 | 0.285 |
| ATCTCTAGGTAACTAAGTTCAGTGAATGCCGAAC | 0.51 | 0.962 | 1.22 | 1.02 | 0.792 | 1.32 | 0.573 | 0.892 | 0.181 | 0.816 |
| ATATGTAGGTTAGCAGGGGTCATTCAGACTAGGC | 5.14 | 5.99 | 4.53 | 5.37 | 1.78 | 5.56 | 6.6 | 5.97 | 3.32 | 5.33 |
| CAAACTAGGTCACAGAGGTCAAAGACCGTGCGTA | 7.36 | 6.53 | 6.56 | 5.93 | 1.73 | 6.52 | 10.5 | 8.43 | 6.84 | 8.38 |
| GATACAGGGTCAAGGCCAGAGCACGCGTATTGAT | 6.68 | 4.17 | 0.0226 | 3.67 | -0.301 | 5.48 | 5.84 | 5.3 | 2.03 | 4.13 |
| CAGCCTAGGTCATGGCCAGTATAGGAGGAACGTT | 4.47 | 3.18 | -0.187 | 1.92 | -0.552 | 3.81 | 2.34 | 2.86 | 0.578 | 1.71 |
| TTACCGAGGTGAGCTGAGGTCGTTGATCCAACTC | 1.71 | 1.73 | -0.575 | 1.16 | -0.881 | 2.03 | 0.345 | 0.915 | -0.318 | 0.221 |
| ACTATTAGTTAACTTAGGGCAACCGATACGACGC | 0.0468 | 1.21 | 0.294 | 0.256 | 0.392 | 0.281 | 1 | 0.361 | 0.616 | 0.282 |
| ATACCACGGTGATCGTGAGGTCGTTGATACTAAC | 1.06 | 0.834 | 0.899 | 0.931 | -0.0132 | 0.958 | 0.3 | 0.0838 | -0.0631 | 0.19 |
| ATTTCTAGGTAACCAAGTTCAGTGAATGCCGAAC | 0.465 | 0.956 | 1.1 | 0.544 | 0.68 | 2.16 | 1.8 | 1.8 | 0.773 | 1.38 |
| ATCTCTAGGTAACAGGTTCAGTGAAAGAGAGGAC | 0.507 | 0.677 | 0.529 | 0.67 | 1.09 | 1.8 | 2.61 | 2.9 | 1.5 | 2.78 |
| CCTGCTTGGTCATGGTCAGCTAATCTACAGTATG | -0.315 | -0.299 | -0.539 | -0.459 | -0.639 | -0.334 | -0.171 | -0.154 | -0.537 | -0.192 |
| ATCTCTAGGTAAAGATAGTTCAGTTAATGCAAAT | 0.733 | 4.33 | 1.07 | 1.39 | 0.619 | 0.689 | 0.743 | 0.482 | 0.448 | 0.659 |
| AGAATGAGGTTATACGTCGATCAGGGAAGAAAGT | 2.16 | 1.54 | -0.164 | 1.29 | 0.0862 | 3.16 | 2.32 | 2.99 | 1.45 | 2.25 |
| TCTAGCAGGCCAGAGGGTCACTTAAGAGGTACGG | 1.18 | 0.809 | -0.547 | 1.05 | -1.09 | 2.4 | 1.58 | 2.96 | 2.13 | 2.57 |
